The test has as its target T1, ETS1 (UniProt P14921).
T1 sequence: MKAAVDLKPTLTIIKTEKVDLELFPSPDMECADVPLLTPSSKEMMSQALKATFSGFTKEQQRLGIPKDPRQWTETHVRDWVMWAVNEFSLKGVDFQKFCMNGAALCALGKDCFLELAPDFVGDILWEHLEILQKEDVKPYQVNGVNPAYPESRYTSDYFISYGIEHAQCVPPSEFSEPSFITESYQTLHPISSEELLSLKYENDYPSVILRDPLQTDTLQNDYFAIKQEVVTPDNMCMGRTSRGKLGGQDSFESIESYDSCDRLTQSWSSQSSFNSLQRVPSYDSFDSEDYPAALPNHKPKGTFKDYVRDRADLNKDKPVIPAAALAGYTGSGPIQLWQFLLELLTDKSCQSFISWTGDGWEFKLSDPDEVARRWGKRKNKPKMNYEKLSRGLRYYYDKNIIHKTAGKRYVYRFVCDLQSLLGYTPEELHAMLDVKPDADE
Kind of test: ETS1 binding intensity (PBM fluorescence) in presence of RUNX1, normalised to ETS1-only experiment (arbitrary fluorescence units); higher = stronger binding. As to conditions: ETS1 concentration 1 nM; RUNX1 concentration 25 nM.
Regarding CCAGAAAGCTCCTCCTTCCGCCACAACACGATCACT, the ETS1 binding intensity came to 451.

Regarding TGAATATTCTTCCGCACGTACCCACATGGCTCACTT, the ETS1 binding intensity was 337.

In the case of ACACCGCTCAGGAAGACAAAGCCACACCTCACACCA, the ETS1 binding intensity is 358.

Consider AGAATTACCAGGAAGCCGAGCGCTGCGGGCTAGCGG, for which the ETS1 binding intensity is 631.

For the sequence GAAAGCACGTGTTTCCTGCGGCTGCACCCCAGCACC, the ETS1 binding intensity is 386.

Take TACCACTGAAAGGATGTGCGGGTAGAAATGAGCAAT: the ETS1 binding intensity was determined as 938.

As to GGTTGTGGAGTAGGATGTGGTGTCTAGCTTTCAGCA, the ETS1 binding intensity stood at 568.

GCTTCGTTTCCCGCCGGGGCTCACCGCGCCCCCCTA: the ETS1 binding intensity stood at 615.

Turning to ACTTACTTCCCGACGTCACAGCCTCCGACACCACAG, the ETS1 binding intensity amounted to 423.

Consider GGCCGGAAGCGCTCTCGTTGGCCCTGCGGCGCTGGA, for which the ETS1 binding intensity came to 2800.

As to TGGCTTCCTGTCTGTCCTTCATCAGCCCACAGAGGC, the ETS1 binding intensity came to 529.

Take GGGGCGCTGCGCAGGAAGCCGCAGTCCCTCTGCGGA: the ETS1 binding intensity is 1210.

CTAGGGAGAGGATGTGAGTTTGTCTGTGGGGGTGGT: the ETS1 binding intensity was found to be 828.

With GTCCCCTCCCCAGGATGTGGCCACCCGCTAGAGCAT, the ETS1 binding intensity was 1560.

In the case of GAATCACCATTTCCTCACTCCCACACAACCATGTTG, the ETS1 binding intensity came out at 417.

In the case of CATCTACTGAGGAAGTGTAAGCCACAATAAGAAGCC, the ETS1 binding intensity stood at 869.

With CAGATTCGTGTTTCCGTGCCCGCAGCTCCGTCAGCT, the ETS1 binding intensity worked out at 362.

As to AAGGACCGACCCGTTTTCCGCCCGCAGCGGAGCTTG, the ETS1 binding intensity was 457.

For the sequence CTGCGTCCCGGAAGGAGCGAGCTTGCGGAGCGTGAA, the ETS1 binding intensity stood at 542.

As to AAAACCTTGTTGAAAGGATGTGGCTTAGCGAGAGGT, the ETS1 binding intensity was 1820.

For the sequence GCAAGGTGGAGAGGAGGATGTGGCTTACCAGCAATT, the ETS1 binding intensity amounted to 1990.

The record behind these values is the supplement of paper PMC10681739.
